# In PubChem BioAssay (EPA / NIEHS):
# Inconclusive results are not listed. Activity calls are given as the source filed them. The calls were made as follows: active = hit-call score of the fitted dose curve at least 0.9, where 1 is the maximum; inconclusive = response in the unintended direction; inactive = score below 0.9.
# Tests used:
# [1] = target: human Dual Specificity Protein Phosphatase 3 (DUSP3), DUSP3 (gene 1845) (UniProt P51452); experiment: NVS_ENZ_hDUSP3: NovaScreen (NVS) Enzymatic Assay for human Dual Specificity Protein Phosphatase 3 (DUSP3) (AID 2283152);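 also: phosphatase activity of recombinant human DUSP3 on a fluorogenic substrate without cells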
# Method in brief: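 Cell-free fluorescence-intensity enzyme activity assay with recombinant protein and substrate; loss of signal fitted relative to DMSO baseline. Primary screen in duplicate at 25 uM, actives then run in concentration series; measured 0 h after dosing.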
# [2] = target: human Elastase, ELANE (gene 1991) (UniProt P08246); experiment: NVS_ENZ_hElastase: NovaScreen (NVS) Enzymatic Assay for human Elastase (AID 2283153)
# Method in brief: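 Concentration-response to 50 uM max, run singly for chemicals passing a threshold (e.g., 30% inhibition) in a duplicate 25 uM single-point screen. Neutrophil-derived human elastase, absorbance read-out of enzyme activity at 1.5 h; DMSO baseline.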
# [3] = target: human Insulin Receptor (InsR), INSR (gene 3643) (UniProt P06213); experiment: NVS_ENZ_hInsR: NovaScreen (NVS) Enzymatic Assay for human Insulin Receptor (InsR) (AID 2283168)
# Method in brief: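 Cell-free enzyme assay read 1 h post-dose by fluorescence after substrate/product mobility-shift separation. Duplicate 25 uM primary screen, then singleton concentration-response up to 50 uM for compounds passing threshold; loss of signal vs DMSO.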
# [4] = target: human Esterase Plasma (ES), BCHE (gene 590) (UniProt P06276); experiment: NVS_ENZ_hES: NovaScreen (NVS) Enzymatic Assay for human Esterase Plasma (ES) (AID 2283157)
# Method in brief: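 Primary single-concentration screen at 25 uM in duplicate, then concentration-response to a 50 uM top dose. Human plasma esterase activity detected colorimetrically after 0.25 h incubation, with DMSO as baseline.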
# [5] = target: human Ephrin type-A Receptor 1 (EphA1), EPHA1 (gene 2041) (UniProt P21709); experiment: NVS_ENZ_hEphA1: NovaScreen (NVS) Enzymatic Assay for human Ephrin type-A Receptor 1 (EphA1) (AID 2283158);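 also: activity is signal loss versus DMSO meaning EphA1 kinase inhibition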
# Method in brief: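 Fluorescent substrate conversion, resolved by mobility-shift separation, measured 1 hour post-dosing using recombinant enzyme; signal loss relative to DMSO baseline. Single-concentration duplicates at 25 uM preceded singleton concentration series topping at 50 uM.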
# [6] = target: human FYN Proto-Oncogene, Src family Tyrosine Kinase (Fyn), FYN (gene 2534) (UniProt P06241); experiment: NVS_ENZ_hFyn: NovaScreen (NVS) Enzymatic Assay for human FYN Proto-Oncogene, Src family Tyrosine Kinase (Fyn) (AID 2283161)
# Method in brief: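 Cell-free kinase activity read by fluorescence after mobility-shift separation of substrate and product, 1 h post-dose. Initial single concentration 25 uM in duplicate, then concentration-response follow-up; DMSO baseline.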
# [7] = target: Histone deacetylase 3 (Homo sapiens) (UniProt O15379); experiment: NVS_ENZ_hHDAC3: NovaScreen (NVS) Enzymatic Assay for human Histone Deacetylase 3 (HDAC3) (AID 2283163)
# Method in brief: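 Cell-free enzyme format: loss of fluorescent product after mobility-shift separation, 1 h incubation, recombinant human HDAC3. Single 25 uM duplicate screen first, then concentration series to a 50 uM top for hits; DMSO as baseline.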
# [8] = target: human Janus Kinase 2 (Jak2), JAK2 (gene 3717) (UniProt O60674); experiment: NVS_ENZ_hJak2: NovaScreen (NVS) Enzymatic Assay for human Janus Kinase 2 (Jak2) (AID 2283169)
# Method in brief: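 Single-point duplicate screen at 25 uM, with hits run in concentration series to a 50 uM top dose. Substrate-product separation by mobility shift with fluorescence detection, 1 h post-dosing; DMSO baseline.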
# [9] = target: Glycogen synthase kinase-3 beta (Homo sapiens) (UniProt P49841); experiment: NVS_ENZ_hGSK3b: NovaScreen (NVS) Enzymatic Assay for human Glycogen Synthase Kinase-3 beta (GSK3b) (AID 2283165)
# Method in brief: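 Recombinant enzyme with specific fluorescent substrate, 1 h, product separated by electrophoretic mobility shift. Primary duplicate screen at 25 uM; actives (e.g. 30% inhibition) followed in singleton concentration-response to 50 uM. Signal loss fitted versus DMSO.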
# [10] = target: human c-Jun N-terminal Kinases (JNK2), MAPK9 (gene 5601) (UniProt P45984); experiment: NVS_ENZ_hJNK2: NovaScreen (NVS) Enzymatic Assay for human c-Jun N-terminal Kinases (JNK2) (AID 2283171)
# Method in brief: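 Chemicals first tested in duplicate at 25 uM, then in singleton concentration series up to 50 uM, against extracted JNK2 enzyme. Activity loss read by fluorescence with mobility-shift separation 1 h post-dose; DMSO baseline.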
# Chain of human Janus Kinase 2 (Jak2), JAK2 (gene 3717) (O60674 whole entry, looked up): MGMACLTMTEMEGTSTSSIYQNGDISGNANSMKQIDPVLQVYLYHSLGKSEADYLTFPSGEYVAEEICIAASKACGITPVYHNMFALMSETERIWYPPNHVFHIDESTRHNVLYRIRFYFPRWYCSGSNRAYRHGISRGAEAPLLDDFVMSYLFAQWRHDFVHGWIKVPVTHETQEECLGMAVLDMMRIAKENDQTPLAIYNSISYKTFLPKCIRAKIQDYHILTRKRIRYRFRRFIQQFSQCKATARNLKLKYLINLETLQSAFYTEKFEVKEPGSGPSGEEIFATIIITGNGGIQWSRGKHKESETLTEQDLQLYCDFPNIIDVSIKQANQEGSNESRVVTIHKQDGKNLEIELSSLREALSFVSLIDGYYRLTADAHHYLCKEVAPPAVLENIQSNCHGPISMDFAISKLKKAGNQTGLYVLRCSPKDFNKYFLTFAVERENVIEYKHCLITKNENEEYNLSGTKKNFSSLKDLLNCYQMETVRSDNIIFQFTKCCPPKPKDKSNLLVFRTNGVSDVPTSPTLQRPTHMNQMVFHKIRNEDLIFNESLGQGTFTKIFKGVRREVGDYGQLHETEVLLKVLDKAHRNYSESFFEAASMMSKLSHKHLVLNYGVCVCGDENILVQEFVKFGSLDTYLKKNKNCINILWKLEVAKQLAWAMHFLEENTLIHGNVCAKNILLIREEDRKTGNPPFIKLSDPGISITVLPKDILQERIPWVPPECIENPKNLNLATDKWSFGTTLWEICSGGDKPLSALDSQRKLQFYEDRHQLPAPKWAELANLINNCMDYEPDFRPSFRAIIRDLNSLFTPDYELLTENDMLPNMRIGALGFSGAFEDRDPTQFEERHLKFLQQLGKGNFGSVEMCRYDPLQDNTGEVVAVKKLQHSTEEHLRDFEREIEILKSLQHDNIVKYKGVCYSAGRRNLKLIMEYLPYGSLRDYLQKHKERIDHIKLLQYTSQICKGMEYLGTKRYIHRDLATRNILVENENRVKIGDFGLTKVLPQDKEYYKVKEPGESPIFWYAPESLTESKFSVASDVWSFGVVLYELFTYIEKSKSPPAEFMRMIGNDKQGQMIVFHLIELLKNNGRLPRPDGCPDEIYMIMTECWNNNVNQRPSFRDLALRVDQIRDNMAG
# Chain of human Ephrin type-A Receptor 1 (EphA1), EPHA1 (gene 2041) (P21709 whole entry, looked up): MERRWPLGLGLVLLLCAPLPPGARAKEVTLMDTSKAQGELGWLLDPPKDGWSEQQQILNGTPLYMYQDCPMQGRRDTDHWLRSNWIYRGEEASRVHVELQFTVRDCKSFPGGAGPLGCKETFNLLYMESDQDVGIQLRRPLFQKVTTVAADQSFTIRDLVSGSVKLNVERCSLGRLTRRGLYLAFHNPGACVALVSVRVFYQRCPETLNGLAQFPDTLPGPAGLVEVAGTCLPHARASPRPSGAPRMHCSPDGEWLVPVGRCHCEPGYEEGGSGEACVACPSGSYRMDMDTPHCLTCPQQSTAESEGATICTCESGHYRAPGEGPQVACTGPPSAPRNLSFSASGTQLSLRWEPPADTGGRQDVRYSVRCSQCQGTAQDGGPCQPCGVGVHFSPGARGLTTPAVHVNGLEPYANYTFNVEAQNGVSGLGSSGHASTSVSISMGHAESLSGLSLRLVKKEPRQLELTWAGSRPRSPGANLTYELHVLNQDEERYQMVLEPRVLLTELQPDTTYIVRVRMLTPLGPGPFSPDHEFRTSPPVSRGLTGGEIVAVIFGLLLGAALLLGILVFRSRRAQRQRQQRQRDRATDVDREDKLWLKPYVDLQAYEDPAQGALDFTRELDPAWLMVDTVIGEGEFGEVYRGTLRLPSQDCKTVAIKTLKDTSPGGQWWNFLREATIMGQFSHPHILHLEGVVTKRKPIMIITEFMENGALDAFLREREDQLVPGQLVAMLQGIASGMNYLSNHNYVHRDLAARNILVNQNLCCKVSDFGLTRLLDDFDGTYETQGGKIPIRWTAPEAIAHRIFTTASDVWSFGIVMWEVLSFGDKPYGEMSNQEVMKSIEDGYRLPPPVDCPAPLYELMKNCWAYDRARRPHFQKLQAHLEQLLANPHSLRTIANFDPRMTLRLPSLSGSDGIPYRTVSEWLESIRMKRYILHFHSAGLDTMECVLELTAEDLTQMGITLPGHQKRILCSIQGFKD
# Chain of human Esterase Plasma (ES), BCHE (gene 590) (P06276 whole entry, looked up): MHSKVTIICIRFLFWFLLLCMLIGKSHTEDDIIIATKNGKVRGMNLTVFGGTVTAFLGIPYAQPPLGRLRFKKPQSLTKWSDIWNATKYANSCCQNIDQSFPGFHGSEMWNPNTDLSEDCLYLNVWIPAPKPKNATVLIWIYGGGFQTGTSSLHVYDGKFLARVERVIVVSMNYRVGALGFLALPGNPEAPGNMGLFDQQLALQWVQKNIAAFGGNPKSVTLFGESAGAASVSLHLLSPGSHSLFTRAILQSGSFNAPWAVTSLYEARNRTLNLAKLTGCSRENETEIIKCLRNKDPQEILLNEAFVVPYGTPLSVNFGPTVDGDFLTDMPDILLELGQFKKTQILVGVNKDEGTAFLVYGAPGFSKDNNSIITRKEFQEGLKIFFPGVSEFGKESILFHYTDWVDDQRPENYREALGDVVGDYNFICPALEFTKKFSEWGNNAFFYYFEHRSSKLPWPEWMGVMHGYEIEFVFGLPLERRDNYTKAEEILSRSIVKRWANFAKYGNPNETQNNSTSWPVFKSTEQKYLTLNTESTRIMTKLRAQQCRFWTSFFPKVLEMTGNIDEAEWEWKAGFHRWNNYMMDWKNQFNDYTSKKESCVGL
# Chain of Glycogen synthase kinase-3 beta (Homo sapiens) (P49841 whole entry, looked up): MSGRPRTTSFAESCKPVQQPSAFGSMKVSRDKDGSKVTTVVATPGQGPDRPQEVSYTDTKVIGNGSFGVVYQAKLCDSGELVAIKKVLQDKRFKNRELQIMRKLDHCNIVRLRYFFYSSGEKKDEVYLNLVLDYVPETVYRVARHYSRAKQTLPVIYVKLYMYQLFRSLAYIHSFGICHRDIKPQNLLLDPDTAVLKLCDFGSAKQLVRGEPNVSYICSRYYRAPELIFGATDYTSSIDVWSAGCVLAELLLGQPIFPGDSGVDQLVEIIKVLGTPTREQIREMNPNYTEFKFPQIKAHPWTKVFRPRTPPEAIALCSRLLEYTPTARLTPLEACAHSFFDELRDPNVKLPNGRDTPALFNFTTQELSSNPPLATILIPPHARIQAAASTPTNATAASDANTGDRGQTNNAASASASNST
# Chain of human FYN Proto-Oncogene, Src family Tyrosine Kinase (Fyn), FYN (gene 2534) (P06241 whole entry, looked up): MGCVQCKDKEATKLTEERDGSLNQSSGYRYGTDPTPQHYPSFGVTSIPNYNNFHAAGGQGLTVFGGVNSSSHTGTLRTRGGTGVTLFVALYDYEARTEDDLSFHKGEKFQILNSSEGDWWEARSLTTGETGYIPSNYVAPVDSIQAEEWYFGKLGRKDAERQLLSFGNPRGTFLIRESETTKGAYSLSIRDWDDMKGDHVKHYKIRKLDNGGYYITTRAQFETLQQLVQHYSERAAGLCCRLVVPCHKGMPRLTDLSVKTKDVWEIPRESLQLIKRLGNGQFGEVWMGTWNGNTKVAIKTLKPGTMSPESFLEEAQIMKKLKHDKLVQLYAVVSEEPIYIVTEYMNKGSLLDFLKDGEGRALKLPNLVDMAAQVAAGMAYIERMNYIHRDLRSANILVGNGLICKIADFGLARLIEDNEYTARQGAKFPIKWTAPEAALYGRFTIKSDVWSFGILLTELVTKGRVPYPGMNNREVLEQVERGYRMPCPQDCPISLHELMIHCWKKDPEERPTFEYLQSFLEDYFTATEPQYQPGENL
# Chain of human Elastase, ELANE (gene 1991) (P08246 whole entry, looked up): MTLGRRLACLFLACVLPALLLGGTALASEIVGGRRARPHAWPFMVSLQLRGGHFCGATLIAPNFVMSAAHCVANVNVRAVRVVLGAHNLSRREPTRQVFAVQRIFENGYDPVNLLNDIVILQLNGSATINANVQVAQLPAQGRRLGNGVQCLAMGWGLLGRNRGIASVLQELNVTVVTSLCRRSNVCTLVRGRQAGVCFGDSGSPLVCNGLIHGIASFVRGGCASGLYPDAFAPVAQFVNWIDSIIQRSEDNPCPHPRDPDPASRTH
# Chain of human c-Jun N-terminal Kinases (JNK2), MAPK9 (gene 5601) (P45984 whole entry, looked up): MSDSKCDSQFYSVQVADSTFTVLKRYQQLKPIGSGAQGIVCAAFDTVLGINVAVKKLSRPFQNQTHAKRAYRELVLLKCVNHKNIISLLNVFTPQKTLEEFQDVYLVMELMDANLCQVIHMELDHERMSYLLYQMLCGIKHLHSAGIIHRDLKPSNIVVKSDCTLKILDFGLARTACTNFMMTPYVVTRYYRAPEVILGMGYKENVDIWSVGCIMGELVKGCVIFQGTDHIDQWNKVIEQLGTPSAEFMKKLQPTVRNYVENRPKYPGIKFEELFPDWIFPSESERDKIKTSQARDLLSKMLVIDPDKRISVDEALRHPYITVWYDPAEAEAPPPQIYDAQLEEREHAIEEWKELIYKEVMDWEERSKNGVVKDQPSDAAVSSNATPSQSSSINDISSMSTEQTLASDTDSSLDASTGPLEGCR
# Chain of Histone deacetylase 3 (Homo sapiens) (O15379 whole entry, looked up): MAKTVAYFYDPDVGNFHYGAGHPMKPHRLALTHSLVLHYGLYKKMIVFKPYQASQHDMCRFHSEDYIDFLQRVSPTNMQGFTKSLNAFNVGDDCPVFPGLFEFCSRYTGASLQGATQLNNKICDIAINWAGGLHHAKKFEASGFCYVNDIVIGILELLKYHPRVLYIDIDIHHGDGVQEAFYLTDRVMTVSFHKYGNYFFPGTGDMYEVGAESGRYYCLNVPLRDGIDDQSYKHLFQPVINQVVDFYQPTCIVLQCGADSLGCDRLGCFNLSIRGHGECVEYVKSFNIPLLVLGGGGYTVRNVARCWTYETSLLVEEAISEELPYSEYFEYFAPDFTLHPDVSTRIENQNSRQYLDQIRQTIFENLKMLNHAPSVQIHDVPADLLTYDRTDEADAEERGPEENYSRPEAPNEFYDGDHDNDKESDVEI
# Chain of human Dual Specificity Protein Phosphatase 3 (DUSP3), DUSP3 (gene 1845) (P51452 whole entry, looked up): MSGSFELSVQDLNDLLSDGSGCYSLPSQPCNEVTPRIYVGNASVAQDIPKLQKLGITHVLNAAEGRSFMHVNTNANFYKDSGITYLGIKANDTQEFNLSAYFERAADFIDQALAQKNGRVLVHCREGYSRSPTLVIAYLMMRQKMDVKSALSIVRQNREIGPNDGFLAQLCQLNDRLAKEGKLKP
structure (smiles),measurement,setting,value
COC(=O)[C@H]1[C@H]2C[C@@H]3c4[nH]c5cc(OC)ccc5c4CCN3C[C@H]2C[C@@H](OC(=O)c2cc(OC)c(OC)c(OC)c2)[C@@H]1OC,AC50,[1],24.6 µM (active)
CCCCC(CC)COC(=O)CCCCCCCC(=O)OCC(CC)CCCC (stereo not drawn),AC50,[2],6.97 µM (active)
same,outcome,[3],inactive
CCN(CC)CCOc1ccc(C(=C(Cl)c2ccccc2)c2ccccc2)cc1,outcome,[4],inactive
same,outcome,[5],inactive
same,AC50,[6],33.6 µM (active)
same,AC50,[7],4.17 µM (active)
CC(C)(O)c1ccc(CNC(=O)c2cccnc2Oc2ccc(F)cc2)cc1,outcome,[2],inactive
same,outcome,[8],inactive
CN(C)CCCN(C)CCCN(C)C,AC50,[4],31.8 µM (active)
C#CC(O)C(CC)CCCC (stereo not drawn),outcome,[5],inactive
CN(C)C(=O)NC1(c2ccccc2)CCN(CCC[C@]2(c3ccc(Cl)c(Cl)c3)CCCN(C(=O)c3ccccc3)C2)CC1,AC50,[4],5.89 µM (active)
same,outcome,[9],inactive
same,outcome,[8],inactive
COc1ccc(OC(F)(F)F)cc1CN[C@H]1CCCN[C@H]1c1ccccc1,AC50,[4],1.47 µM (active)
same,outcome,[9],inactive
same,outcome,[8],inactive
CCCCc1nc2cccnc2n1Cc1ccc(-c2ccccc2-c2nnn[nH]2)cc1,outcome,[5],inactive
same,AC50,[7],17.2 µM (active)
O=C(O)CC(O)(CC(=O)O)C(=O)O,outcome,[6],inactive
same,outcome,[10],inactive
CC(N)=O,outcome,[3],inactive
CCCCCCCCCCCCCCCCO,outcome,[10],inactive
